Screening data as filed in PubChem BioAssay.
In the library only some 2.4% were active in any assay of this set; here they are far more common.
FEN1 inh: inhibitors of human flap endonuclease 1. Potency, µM (titrated, usually from 114 µM), usual class: inhibitors. P39748. 390,000 compounds, 0.35% hits. Recombinant FEN1 flap cleavage, fluorescence, 15 min. AID 588795; note: nearly all actives have a fitted effect of over 65% in size
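Reaction started by adding substrate (50 nM final) to 10 nM enzyme after 15 min room-temperature compound preincubation. Reads at 0 and 15 min, with data normalized and fitted to a four-parameter Hill equation.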
Pol kappa inh-1: inhibitors of human DNA polymerase kappa. Q9UBT6. purified Pol kappa, fluorescent DNA synthesis assay, 10 min. Potency, µM (series often up to 107 µM), most hits filed as inhibitors. 400,000 compounds, 0.53% hits. AID 588579
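Readout: fluorescence, taken kinetically at 0 and 10 min. Conditions: 10 nM Pol kappa, 15 min RT compound preincubation, 50 nM substrate final. Controls: enzyme-free buffer wells.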
Pol beta inh: blocks human DNA polymerase beta activity; 340,000 compounds, 1.3% hits; Pol beta primer extension/strand displacement, fluorescence kinetic; P06746; Potency, µM (series often up to 114 µM), actives largely listed as inhibitors; AID 485314
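Pol beta (10 nM) was preincubated with compound for 15 min at room temperature. The reaction was then started with 50 nM substrate and read immediately and after a further 10 min at room temperature.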
Pol eta inh-1: blocks human DNA polymerase eta activity | Potency, µM (titrated, usually from 114 µM), usual class: inhibitors | 390,000 compounds, 1.2% hits | recombinant Pol eta, fluorescent DNA replication assay | Q9Y253
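Fluorescent replication assay: 50 nM final substrate added after a 15 min room-temperature compound preincubation with 10 nM enzyme. Signal taken at 0 min and again at 10 min.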
WRN helicase inh: WRN helicase (human) inhibition; Q14191; WRN helicase unwinding, fluorescent forked duplex, kinetic; Potency, µM (titrated, usually from 114 µM), most hits filed as inhibitors; 360,000 compounds, 0.46% hits; AID 651768; note: nearly all actives have a fitted effect of over 55% in size
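Enzyme (20 nM final) and test compound sit together 15 min at room temperature before substrate addition. Substrate is a single-forked duplex oligonucleotide (100 nM) labelled with fluorophore and quencher, with 2 mM ATP; helicase unwinding raises red fluorescence, read kinetically.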
POLI inh: inhibitors of human DNA polymerase iota. Potency, µM (highest dose often 115 µM), actives largely listed as inhibitors. Pol iota fluorescent replication assay, 10 min. Q9UNA4. 390,000 compounds, 1% hits. AID 588590
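Pol iota at 10 nM preincubated 15 min with compounds at room temperature; reaction started with fluorescent substrate, 50 nM final. Fluorescence read kinetically at 0 and 10 min; buffer-only wells as negative control.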
GALK confirm: confirmation of human galactokinase (GALK) inhibitors | shares compounds with Pol eta inh-1 | 150 compounds, 70% hits | purified GALK, Kinase-Glo ATP depletion luminescence | Potency, µM (titrated, usually from 115 µM), hits mostly inhibitors | AID 2015
Redox cycling: generates H2O2 by redox cycling, flagging GALK artifacts. AID 2035. shares compounds with Pol eta inh-1. 150 compounds, 40% hits. Phenol red-HRP H2O2 redox cycling, absorbance 600 nm. Potency, µM (doses to about 115 µM), most hits filed as inhibitors
HEK293 tox: counter-screen for GALK inhibitors: HEK293 cell cytotoxicity. Potency, µM (series often up to 46.1 µM), most hits filed as inhibitors. 170 compounds, 10% hits. shares compounds with Pol eta inh-1. HEK-293 viability, ATP luminescence (CellTiter-Glo), 24/48 h
Pol kappa inh-2: Pol kappa (human) inhibition, cherry-pick confirmation; 920 compounds, 76% hits; purified Pol-kappa, fluorescent strand-displacement substrate; AID 720501; shares compounds with Pol eta inh-1; Potency, µM, actives largely listed as inhibitors
Pol eta inh-2: Pol eta (human) inhibition, cherry-pick confirmation; 2,600 compounds, 64% hits; shares compounds with Pol eta inh-1; Potency, µM, usual class: inhibitors; Pol eta primer extension, TAMRA/BHQ fluorescence, 10 min
A number is an active result; . = inactive; ? = inconclusive; / = no result shown; [ ] = dose if it differs, or a comment. Calls come from the whole dose curve; as a rule, active = well fitted curve in the direction sought with a large enough effect; inconclusive = small, poorly fitted or top-dose-only effect, or another doubt; inactive = no such curve, though single readings can be large; an effect the other way counts as inactive or inconclusive.

SMILES | FEN1 inh | Pol kappa inh-1 | Pol beta inh | Pol eta inh-1 | WRN helicase inh | POLI inh | Pol eta inh-2 | others
COc1ccc(S(=O)(=O)CC(=O)c2cc3cc(Br)ccc3oc2=O)cc1 | ? | ? | 10µM | 28µM | ? | 13µM | ?
COc1cc(NS(=O)(=O)c2ccc(NC(=O)COc3ccc(Cl)cc3Cl)cc2)nc(OC)n1 | . | . | ? | . | / | ? | /
Nc1cc(C(=O)OCC(=O)NCc2ccco2)ccc1Cl | . | . | ? | 17.8µM | . | ? | ?
Cc1cc(/C=C2\SC(=S)NC2=O)c(C)n1-c1ccc(O)cc1 | . | ? | 50.1µM | 50.1µM | ? | ? | / | Pol kappa inh-2=?
Cn1nc2c(c1C(=O)O)CCCC2 | . | ? | ? | 8.9µM | . | ? | 27
CC(C)NS(=O)(=O)c1ccc2[nH]c3nc(SCC(=O)Nc4ccc(F)c(F)c4)nnc3c2c1 | . | 79.4µM | / | / | / | 79.4µM | ?
Oc1ccc(/C=N/n2c(COc3ccccc3)n[nH]c2=S)c(O)c1 | . | . | . | . | . | . | /
Cc1c(C(=O)O)sc2nc(CSc3nnc(-c4ccc(F)cc4)n3C)[nH]c(=O)c12 | . | . | . | 35.5µM | ? | ? | ?
CN(C(=O)c1ccc2c(c1)N(Cc1ccccc1F)C(=O)c1ccccc1S2)C1CCCCC1 | ? | . | . | . | / | . | /
CCC(Cc1ccccc1)NC(=O)Cn1nc(C)n2c(cc3occc32)c1=O (centres undefined) | . | . | . | . | / | . | /
O=C1C=C(c2ccc3cc[nH]c3c2)C[C@@H](c2ccc3c(c2)OCO3)C1 | ? | 79.4µM | / | 22.4µM | ? | 14.1µM | 75.7
O=C(CCN1C(=O)/C(=C/c2cccs2)SC1=S)Nc1ccc(C(=O)O)cc1 | ? | . | 32µM | 45µM | .[11.6 µM] | ? | / | Pol kappa inh-2=75
CCOc1ccc(/C=c2\sc3nc(-c4ccco4)nn3c2=O)cc1OCC | . | ? | . | 14µM | ? | ? | ?
Cc1nnc(NS(=O)(=O)c2ccc(N)cc2)s1 | . | . | . | . | / | . | /
Cc1cc(-c2n[nH]c(=S)n2/N=C/C=C/c2ccco2)n[nH]1 | . | 89.1µM | 39.8µM | 44.7µM | ? | 17.8µM | ?
N#CCCn1c(=O)c(-c2ccc(F)cc2)nc2cnc(OCc3ccccc3)nc21 | / | . | / | / | / | / | /
COc1ccc2c(c1OC)C(=O)OC2Nc1nc(-c2cc3cc(Br)ccc3oc2=O)cs1 (centres undefined) | . | . | ? | . | .[11.6 µM] | ? | ?
O=S(=O)(NCCc1nnc2ccc(SCc3cccnc3)nn12)c1ccccc1 | . | . | . | . | . | . | /
O=C(COc1ccccc1)N/N=C/c1sc(=O)n(Cc2cccc(C(=O)O)c2)c1Cl | . | . | . | 22.4µM | .[11.6 µM] | ? | 33.8
O=C(NCC1CCCO1)c1cc(-c2ccncc2)nc2ccccc12 (centres undefined) | . | . | / | . | . | . | /
CCOc1ccc(NC(=O)CCNS(=O)(=O)c2cccc3nsnc23)cc1 | . | . | . | . | . | . | /
O=C(Nc1ccncc1)c1ccc(S(=O)(=O)Nc2ccccc2)cc1 | . | . | . | . | . | . | /
CC1=C(C(N)=O)C(c2cccs2)n2nc(-c3cccc(Cl)c3)nc2N1 (centres undefined) | . | . | . | . | . | . | / | GALK confirm=?;Redox cycling=.;HEK293 tox=.
O=[N+]([O-])c1cc([N+](=O)[O-])c2oc(-c3ccccc3)c(Br)c2c1O | 45µM | ? | 28µM | 25µM | ? | ? | / | GALK confirm=53µM;Redox cycling=.;HEK293 tox=.
O=C(Cn1ccc(C(F)(F)F)n1)NNC(=O)c1ccco1 | . | . | / | . | . | . | /
SMILES | FEN1 inh | Pol kappa inh-1 | Pol beta inh | Pol eta inh-1 | WRN helicase inh | POLI inh | Pol eta inh-2 | others
Oc1ccc[n+](/C=C\c2ccccc2)c1 | . | . | / | . | . | . | /
O=C1CCC2=C1C1(CCCC1)N=C(Nc1nc3ccccc3o1)N2 | / | / | / | / | / | / | / | HEK293 tox=.
COc1cc(/C=C2\SC(=S)N(NC(=O)c3ccccc3O)C2=O)ccc1O | ? | ? | ? | ? | 56µM | 14µM | / | Pol kappa inh-2=42
COc1ccccc1C=NNC(=O)C(=O)NN=Cc1ccccc1OC | . | . | / | . | . | . | /
Cc1ccc(S(=O)(=O)/N=C2/NC(=O)/C(=C\c3cc(Br)cc(Br)c3O)S2)cc1 | 28.2µM | . | ? | 22.4µM | 20µM | ? | / | GALK confirm=23.7µM;Redox cycling=.;HEK293 tox=.
Cc1nnc(SCc2nc3sc(C(=O)O)c(C)c3c(=O)[nH]2)s1 | ? | 89.1µM | . | 22.4µM | . | 20µM | 42.6
CN(C)C(=O)CCc1ccc2c3c([nH]c2c1)[C@]1(CCC2CCCC2)[C@@H](C(=O)N2CCOCC2)C[C@H](CC(=O)NCC24CC5CC(CC(C5)C2)C4)C(=O)N1CC3 | . | . | / | . | . | . | /
Cc1cccc(C)c1NC(=O)Cn1cc(S(=O)(=O)Cc2ccc(F)cc2)c2ccccc21 | . | ? | 28µM | ? | / | ? | ? | Pol kappa inh-2=?
O=C(N/N=C/c1ccncc1)c1ccc(NC(=O)c2ccc(Cl)cc2)cc1 | . | . | . | . | . | . | /
CC1=C(C(=O)O)N2C(=O)C(NC(=O)c3nn(C)c(C)c3Cl)C2SC1 (centres undefined) | . | . | . | 32µM | . | ? | 48 | Pol kappa inh-2=42
COc1ccc(C(c2c(C)[nH][nH]c2=O)c2c(C)[nH][nH]c2=O)cc1Br | . | . | . | . | . | ? | /
COc1cc(/C=C2/C(=N)N3C(c4ccccc4)=CSC3=NC2=O)ccc1OCC(=O)O | ? | . | . | 20µM | .[11.6 µM] | . | ?
CCOC(=O)C1(Cc2cccc(F)c2)CCN(C(=O)C2CCOCC2)CC1 | . | . | . | . | . | . | /
O=C(O)c1cc(C(=O)O)cc(N2C(=O)CSC2=S)c1 | ? | 89.1µM | . | ? | .[11.6 µM] | 22.4µM | 30.1 | Pol kappa inh-2=?
COc1cc(/C=C2\C(=N)N3N=C(S(C)(=O)=O)SC3=NC2=O)ccc1OS(=O)(=O)c1ccc(C)cc1 | . | ? | 100µM | 31.6µM | .[11.6 µM] | 20µM | 47.8
Cc1c(C(=O)N2CCCC2)sc(NC(=O)c2ccc(Cl)cc2)c1C#N | . | . | . | . | . | . | / | GALK confirm=?;Redox cycling=.;HEK293 tox=.
COc1cccc(NC(=O)Cc2ccccc2)c1 | . | . | . | . | . | . | /
